# In the library only some 3% were active in any assay of this set; here they are far more common.
# HEK293 viab: GF-AFC viability counterscreen for inhibitors of alpha-synuclein gene (SNCA) expression. HEK-293-SNCA-luc viability, GF-AFC fluorescence, 24 h. Potency, µM (top dose mostly 57.1 µM), inactives show top-dose activity change, negative = cytotoxicity, most hits filed as cytotoxic. 0.12% of 150,000 active. AID 1671193, 2021;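 note: potency is the fitted concentration of half-maximal effect; 0% = DMSO-treated cells and -100% = medium-only wells without cells; nearly all actives have a fitted effect of over 30% in size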
#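 HEK-293-SNCA-luc cells (1500/well) plated 24 h, then exposed 24 h to a dilution series; GF-AFC added 30 min at 37C, fluorescence 405/540 nm; normalised to medium-only and DMSO wells, Hill fit.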
# KDM5B inhibitor: Primary screen for KDM5B Histone Demethylases FDH-coupled qHTS. Lysine-specific demethylase 5B (Homo sapiens), Q9UGL1. KDM5B demethylase, FDH-coupled NADH fluorescence (FDH is formaldehyde dehydrogenase). Potency, µM (titrated, usually from 57.7 µM), actives largely listed as inhibitors. 2.6% of 220,000 active. AID 1347165, 2019; note: potency is the fitted concentration of half-maximal effect; 0% is about no effect; nearly all actives have a fitted effect of over 70% in size
# Target sequence (Q9UGL1 whole entry, looked up): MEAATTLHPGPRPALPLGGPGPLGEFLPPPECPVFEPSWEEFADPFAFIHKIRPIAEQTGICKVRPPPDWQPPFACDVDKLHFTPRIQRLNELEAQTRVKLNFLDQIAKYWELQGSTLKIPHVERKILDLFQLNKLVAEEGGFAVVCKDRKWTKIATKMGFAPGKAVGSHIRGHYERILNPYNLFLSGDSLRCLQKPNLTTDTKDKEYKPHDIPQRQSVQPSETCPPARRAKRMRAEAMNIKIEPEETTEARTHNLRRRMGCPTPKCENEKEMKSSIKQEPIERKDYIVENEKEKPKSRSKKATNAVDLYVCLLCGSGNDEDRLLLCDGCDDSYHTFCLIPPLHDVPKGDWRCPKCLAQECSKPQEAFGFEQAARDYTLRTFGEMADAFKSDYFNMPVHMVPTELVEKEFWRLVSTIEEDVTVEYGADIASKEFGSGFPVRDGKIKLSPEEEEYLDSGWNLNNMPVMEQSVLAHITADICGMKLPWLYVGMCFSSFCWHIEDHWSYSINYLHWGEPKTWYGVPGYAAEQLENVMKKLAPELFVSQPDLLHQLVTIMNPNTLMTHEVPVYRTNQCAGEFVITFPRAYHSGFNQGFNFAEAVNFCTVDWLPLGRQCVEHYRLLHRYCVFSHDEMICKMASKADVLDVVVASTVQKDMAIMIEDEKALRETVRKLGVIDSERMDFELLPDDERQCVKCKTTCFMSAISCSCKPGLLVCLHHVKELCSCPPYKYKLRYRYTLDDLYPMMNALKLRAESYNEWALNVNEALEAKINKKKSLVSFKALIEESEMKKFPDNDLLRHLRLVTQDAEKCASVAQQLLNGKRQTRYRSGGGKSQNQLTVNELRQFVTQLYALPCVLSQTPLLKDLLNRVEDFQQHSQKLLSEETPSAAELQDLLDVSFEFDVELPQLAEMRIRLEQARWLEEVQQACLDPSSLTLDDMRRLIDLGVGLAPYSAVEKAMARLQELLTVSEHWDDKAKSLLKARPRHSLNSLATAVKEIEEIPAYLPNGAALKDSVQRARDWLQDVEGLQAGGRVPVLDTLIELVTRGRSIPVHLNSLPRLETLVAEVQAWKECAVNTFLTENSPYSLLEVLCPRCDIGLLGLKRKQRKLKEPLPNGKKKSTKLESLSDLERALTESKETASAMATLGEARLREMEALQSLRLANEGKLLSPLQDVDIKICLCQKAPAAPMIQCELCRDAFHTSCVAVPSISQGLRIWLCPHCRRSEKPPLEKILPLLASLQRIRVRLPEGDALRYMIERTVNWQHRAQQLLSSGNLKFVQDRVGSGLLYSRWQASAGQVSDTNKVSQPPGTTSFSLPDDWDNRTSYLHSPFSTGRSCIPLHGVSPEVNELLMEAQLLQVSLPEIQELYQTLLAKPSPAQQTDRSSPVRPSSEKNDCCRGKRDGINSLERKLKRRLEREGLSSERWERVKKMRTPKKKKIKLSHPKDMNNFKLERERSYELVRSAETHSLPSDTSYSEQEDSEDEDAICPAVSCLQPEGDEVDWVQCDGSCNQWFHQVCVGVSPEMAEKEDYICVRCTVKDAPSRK
#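 Coupled FDH/NAD⁺ fluorescence readout. KDM5BΔAP 200 nM final; compound titration, 10 min RT preincubation; substrate mix 12.5 µM H3K4me3, 25 µM 2-OG, 50 µM Fe(II), 100 µM ascorbate, 0.25 mM NAD⁺, 0.25 U/mL FDH; ΔRFU over 30 min.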
# SNCA expr inhib: Primary qHTS assay for inhibitors of alpha-synuclein gene (SNCA) expression; 0.17% of 140,000 active; Potency, µM (series often up to 57.2 µM), for inactives: top-dose activity change, negative = inhibition, hits mostly inhibitors; HEK-293 SNCA-luciferase knock-in, luminescence, 24 h;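 note: potency is the fitted concentration of half-maximal effect; plate controls were DMSO cells for no effect and cell-free wells for full effect; nearly all actives have a fitted effect of over 45% in size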
# IP6K1 inh: Primary qHTS assay for small molecule inhibitors of Inositol hexaphosphate kinase 1 (IP6K1) | 0.81% of 140,000 active | IP6K1 kinase, ADP-Glo luminescence, 2 h; hits give low values | activity change, % (series mostly up to about 58 µM) | AID 1645851, 2021 | Inositol hexakisphosphate kinase 1 (Homo sapiens), Q92551; in the data active = activity change below about -25%; note: % is set by controls: 0 for no effect and ±100 for the full control effect
#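 ADP-Glo luminescence measures ADP made by human IP6K1 during a 2 h RT reaction with ATP/IP6 (mix at 1.3 mM/130 uM); top library doses 57.5 and 19.1 uM final.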
# * = called active by the depositor; i = inactive; ? = inconclusive; . = no result shown; [ ] = another dose, or the depositor's remark. Unless noted, calls come from the whole dose curve; as a rule, active = well fitted curve in the direction sought with a large enough effect; inconclusive = small, poorly fitted or top-dose-only effect, or another doubt; inactive = no such curve, though single readings can be large; an effect the other way counts as inactive or inconclusive.
SMILES,HEK293 viab,KDM5B inhibitor,SNCA expr inhib,IP6K1 inh
O=C(NCC1CNCCOC1)c1ccc2nc(-c3ccc(F)cc3)cn2c1 (stereo unspecified),2.0%,28.2µM*,72.2%,-1.5
Cc1cn2nc(C(=O)Nc3ccccc3C)cc2c(N(C)Cc2ccccc2)n1,-2.4%,i,-4.9%,-7.4
CC(O)c1cc2n(n1)CCN(C(=O)c1nc3ccccc3n(C)c1=O)C2 (stereo unspecified),1.0%,25.1µM*,-8.9%,18.9
O=C1NC2(CCN(Cc3ccsc3)C2)Oc2ccccc21 (stereo unspecified),6.2%[87.6 µM],i,74.5%[87.6 µM],0.7
CCOC(=O)c1c(C)n(-c2ccccc2)c2ccc(OC(=O)c3ccccc3NC(=O)C(C)(C)C)cc12,?,?,12.6µM*,-17.0
COc1ccccc1-c1cc(C(=O)N(C)c2ccccc2)c2cnn(C)c2n1,.,.,.,-5.5
Cc1ccc(C#N)c(N2CC[C@@H](c3ccc4c(c3)OCO4)[C@H](O)C2)n1,-3.5%,28.2µM*,-6.1%,5.7
COc1ccccc1-c1cnc(Nc2cccc(N[S+](C)(=O)[O-])c2)c2c1CCO2,?,25.1µM*,?,29.5
O=C(Cc1c[nH]c2ccccc12)NCC(=O)N1CCCCCNC(=O)CC1c1ccccc1 (stereo unspecified),-1.3%,i,24.7%,-9.5
O=C(c1ccc(F)cc1)N1CCN(Cc2ccccc2-c2cccnc2)CC1,10.7%[12.5 µM],.,-8.2%,-1.1
C#CCNC(=O)c1cc(-c2ccccc2F)nc2c1cnn2C,.,.,.,-5.3
CC(C)(C)c1ccc(NC(=O)O[C@@H]2CO[C@H]3[C@@H]2OC[C@@H]3Nc2nccc(-c3ccc4c(c3)OCO4)n2)cc1,-12.8%,28.2µM*,1.8%,-6.2
CCN(CC)c1cc(CCC(=O)NCCc2cccnc2)ccn1,-9.9%,?,10.5%,3.1
CC1(CCCCN2CCOCC2)COc2ccc(C(=O)NCc3ccccc3)cc2N1 (stereo unspecified),9.9%[87.6 µM],39.8µM*,-12.4%[87.6 µM],-2.0
CN(C)C[C@@H]1CN(c2ncccn2)C[C@H]1NS(=O)(=O)Cc1ccc(F)cc1,-3.8%,25.1µM*,-2.1%,7.5
Cc1cc(-c2cc3c(nc2-c2ccccc2)nc(C(=O)NC2CCN(C)CC2)n3C)ccn1,-26.9%[87.6 µM],31.6µM*,10.8%[87.6 µM],8.2
COc1ccc(/C=C/c2ccc3c(c2)C(=O)N2CC[C@H](NC(=O)c4cnccn4)[C@H]2C(=O)N3)cc1,-2.9%,?,-7.3%,6.3
CC(C)CNc1ccc2c(n1)C(C)(C(=O)NC1COC1)CN(Cc1ccccc1)C2 (stereo unspecified),?,31.6µM*,?,32.6
CCn1c(=O)c2c(cc(C)n2C)n(CC(=O)Nc2ccccc2C)c1=O,-14.1%,i,-14.4%,12.6
NCc1cccc(-c2cc(C(F)(F)F)ccc2Cl)c1,-13.9%,89.1µM*,-4.3%,-7.0
COc1ccc(Cl)cc1-c1ccc2c(c1)C(=O)N1CC[C@H](NC(=O)c3cccs3)[C@H]1C(=O)N2,?,25.1µM*,?,-16.7
COc1ncccc1N1CC2(COCC(=O)N(Cc3cccc(OC(F)(F)F)c3)C2)C1,-4.7%[87.6 µM],7.08µM*,-3.2%[87.6 µM],1.0
O=C(NCc1nnc2n1C(C(=O)O)CC2)c1ccc2c(c1)OC(F)(F)O2 (stereo unspecified),-5.1%,25.1µM*,-2.2%,-0.2
Cc1nn2c(c1-c1ccccc1-c1ccccc1)N(CCC(C)C)CCC2,?,6.31µM*,1.12µM*,-9.0
O=C(NCCCc1ccccc1)c1cc(-c2ccccc2)c2nncn2n1,-2.1%,.,16.4%,-8.8
SMILES,HEK293 viab,KDM5B inhibitor,SNCA expr inhib,IP6K1 inh
Cc1cn2nc(C(=O)Nc3ccc(Cl)cc3C)cc2c(N(C)Cc2ccccc2)n1,-18.0%,i,24.0%,16.2
COc1cc(Cl)c(C)cc1NC(=O)CSc1ncc(S(=O)(=O)c2ccc(C(C)(C)C)cc2)c(=O)[nH]1,8.1%,i,-0.2%,-8.9
OCC1CN(c2ncccn2)CC12CCN(Cc1ccco1)CC2 (stereo unspecified),6.5%,28.2µM*,24.7%,16.2
CN(Cc1ccc2nsnc2c1)C(=O)c1ccc(CCC(C)(C)O)cc1,-5.9%,?,-6.9%,20.6
CCn1c(C)ccc(C(=O)N[C@@H]2COCC[C@H]2Oc2ccccn2)c1=O,0.0%,28.2µM*,3.3%,-2.4
Oc1cc(O)cc(C=Cc2ccc(O)c(O)c2)c1,-13.6%,.,-1.2%,.
Cn1ncc2c(C(=O)NCc3ccc(F)cc3)cc(-c3ccccc3C(F)(F)F)nc21,.,.,.,2.8
Cc1oc(-c2ccc(OC(C)C)cc2)nc1Cn1ccn2nc3c(c2c1=O)CCCC3,-6.2%,28.2µM*,-15.9%,28.5
CCC(NC(=O)c1ccc2nc(-c3ccc(F)cc3)cn2c1)c1ncc(C)[nH]1 (stereo unspecified),-1.6%,25.1µM*,53.0%,-15.8
O=C(O)CCCC(=O)N[C@H]1CO[C@H]2[C@@H]1OC[C@@H]2Nc1nccc(-c2cccc(F)c2)n1,1.2%[87.6 µM],35.5µM*,-5.4%[87.6 µM],-8.8
Cn1cccc1CN1CCC2(COc3ccccc3C(=O)N2)C1 (stereo unspecified),-3.7%[87.6 µM],?,-16.2%[87.6 µM],5.6
COc1ccc(CNC(=O)c2cccc(-c3ccc(OC)nn3)c2)cc1,.,.,.,7.7
O=C(NCc1ccnc2[nH]ccc12)c1ccccc1F,1.1%[87.6 µM],?,61.8%[87.6 µM],1.2
Cc1ccccc1C(=O)n1nc(-c2cccnc2)nc1NCc1ccccc1,0.5%,i,-3.0%,20.2
COc1ccc(-c2noc([C@@H]3CCCN3C(=O)Cc3ccc(F)cc3)n2)cc1OC,-15.8%,28.2µM*,6.2%,3.8
O=C1c2cnc(-c3ccoc3)nc2OCCN1Cc1ccc(F)cc1F,-1.3%[87.6 µM],35.5µM*,1.4%[87.6 µM],2.3
CC(=O)Nc1cccc(-c2ncc3c(n2)OCCN(CC2CC2)C3=O)c1,-1.2%[87.6 µM],31.6µM*,66.3%[87.6 µM],3.4
Cc1ccc(C(=O)NCCC2=CCCCC2)s1,.,i,.,.
Cc1nn(-c2ccccc2)c2c1C(C1CC1)N(CC1CN(C(=O)Nc3ccc(Cl)cc3)C1)C2=O (stereo unspecified),.,.,.,-5.4
Cc1cc(C)c(NC(=O)Cn2c(=O)n(Cc3ccccc3)c(=O)c3c(C)c(C(=O)N(C)C)sc32)c(C)c1,2.0%,i,-11.9%,22.7
COc1ccc(-c2[nH]nc3ncc(-c4ccccc4OC)nc23)c(C)c1,9.0%[87.6 µM],?,14.7%[87.6 µM],13.2
O[C@H]1[C@H](NCc2cccc(C(F)(F)F)c2)[C@@H](c2ccc(N3CCOCC3)nc2)C[C@H]1O,-12.1%,31.6µM*,0.5%,-7.5
C[C@@]12CO[C@H](c3ccccc3)C[C@@H]1C[C@H](N1CCN(CCOCc3ccccc3)CC1)C2,.,.,.,-6.0
CN(C(=O)c1ccc2nc(-c3ccc(F)cc3)cn2c1)C1CCOCC1,-1.5%,22.4µM*,43.7%,18.3
